Results filed as inconclusive are left out. Active and inactive are the calls of the source. How the source made its calls: active means hit-call score of the fitted dose curve at least 0.9, where 1 is the maximum; inconclusive means response in the unintended direction; inactive means score below 0.9.
test: Tanguay_ZF_120hpf_PFIN_legacy: (Legacy) Oregon State University Tanguay Lab 120 Hour Post-fertilization zebrafish Assay for Pectoral Fin Malformation (AID 2283648);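 further: each larva judged yes or no for fin defect by brightfield with dead larvae skipped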
Description: Tanguay_ZF_120hpf_legacy is a whole embryo, multiplexed endpoint assay using zebrafish larvae exposed for 120 hours post fertilization on a 96-well plate.Tanguay_ZF_120hpf_PFIN_legacy is one of one assay component(s) measured or calculated from the Tanguay_ZF_120hpf_legacy assay. It is designed to make measurements of zebrafish development as detected with brightfield microscopy of developing zebrafish embryos.Data from the assay component Tanguay_ZF_120hpf_PFIN_legacy was analyzed into 1 assay endpoints. This assay endpoint, Tanguay_ZF_120hpf_PFIN_legacy, was analyzed in the positive analysis fitting direction relative to DMSO as the negative control and baseline of activity. Using a type of morphology reporter, gain-of-signal activity can be used to understand changes in developmentals as they relate to the whole embryo. To generalize the intended target to other relatable targets, this assay endpoint is annotated to the zebrafish development intended target family, where the subfamily is pectoral fin morphogenesis.
Zebrafish husbandry: Tropical 5D wild-type adult zebrafish were housed in at an approximate density of 1000 per 100 gallon tank at the Sinnhuber Aquatic Research Laboratory, Oregon State University, Corvallis, OR. Each tank was kept at standard laboratory conditions of 28C on a 14-h light/10-h dark photoperiod in fish water consisting of reverse osmosis water supplemented with a commercially available salt (Instant Ocean). Spawning funnels were placed into the tanks the night prior, and embryos were collected and staged. To increase bioavailability, the chorion was enzymatically removed using pronase (63.6mg/ml, >/= 3.5U/mg, Sigma-Aldrich: P5147) at 4 hours post fertilization (hpf) using a custom automated dechorionator.Chemical exposures: Six hpf dechorionated embryos were placed 1 embryo per well in a 96-well plate prefilled with 90 ul of EM using automated embryo placement systems (AEPS). Ten microliters of each row of dilution plate 2 was added to 2 exposure plates. The final DMSO concentration used was 0.64% (vol/vol). Thirty-two embryos were also exposed to 5uM trimethyltin chloride (positive control). Plates were sealed to prevent evaporation and foil covered to reduce light exposure and kept in a 28C incubator. Embryos were statically exposed until 120 hpf. At 24 hpf, embryos were assessed for photomotor response using a custom photomotor response analysis tool (PRAT) and for developmental toxicity endpoints (MO24: mortality at 24 hpf, DP: developmental progression, SM: spontaneous movement, and NC: notochord distortion). At 120 hpf, locomotor activity was measured using Viewpoint Zebralab and assessed for 18 endpoints. Zebrafish acquisition and analysis program (ZAAP), a custom program designed to inventory, acquire, and manage zebrafish data, was used to collect developmental endpoints as either present or absent (i.e., binary responses were recorded). If mortality occurred for an embryo (at either 24 or 120 hpf), the non-mortality endpoints were not measured.

Row | SMILES | outcome | AC50
1 | Nc1ccc([N+](=O)[O-])cc1 | inactive | 
2 | CN(C)[C@@H]1C(=O)C(C(N)=O)=C(O)[C@@]2(O)C(=O)C3=C(O)c4c(O)cccc4[C@@](C)(O)[C@H]3C[C@@H]12 | inactive | 
3 | ClCCOCCCl | inactive | 
4 | CCN(CC)N=O | inactive | 
5 | Clc1ccccc1Cl | inactive | 
6 | O=C1CCCO1 | inactive | 
7 | OCCCl | inactive | 
8 | Cc1cc(N=Nc2ccccc2C)ccc1N | inactive | 
9 | CCNS(=O)(=O)C(F)(F)C(F)(F)C(F)(F)C(F)(F)C(F)(F)C(F)(F)C(F)(F)C(F)(F)F |  | 48.4 µM (active)
10 | Cc1ccc(N=C=O)cc1N=C=O | inactive | 
11 | CC(C)(C)OOC(=O)c1ccccc1 | inactive | 
12 | O=C(O)C1C2CCC(O2)C1C(=O)O (stereo not given) | inactive | 
13 | COC(=O)Nc1nc2ccccc2[nH]1 | inactive | 
14 | OCCCBr | inactive | 
15 | [O-][Cl+]O | inactive | 
16 | COc1cc(C=O)cc2c1[C@H](COC(N)=O)[C@]1(OC(C)=O)ON2C[C@H]2[C@@H]1N2C(C)=O | inactive | 
17 | ClC1=C(Cl)[C@]2(Cl)[C@H]3[C@H]([C@@H]4C=C[C@H]3C4)[C@@]1(Cl)C2(Cl)Cl | inactive | 
18 | CCCCCCCCCCCCCN1CC(C)OC(C)C1 (stereo not given) | inactive | 
19 | CC(C)COC(=O)c1ccccc1C(=O)OCC(C)C |  | 45.5 µM (active)
20 | CCCCCOC(=O)c1ccccc1C(=O)OCCCCC | inactive | 

Row | SMILES | outcome | AC50
21 | O=C(Nc1ccccc1)c1ccccc1I |  | 47.3 µM (active)
22 | Nc1ccc(Cc2ccc(N)cc2)cc1 | inactive | 
23 | N#CC(Br)Br | inactive | 
24 | CCN(CC)CCO | inactive | 
25 | CC(C)(C)OOC(C)(C)CCC(C)(C)OOC(C)(C)C | inactive | 
26 | Cc1ccc([N+](=O)[O-])cc1 | inactive | 
27 | CNC(=O)Oc1cccc2c1OC(C)(C)C2 | inactive | 
28 | CCC12COCN1COC2 | inactive | 
29 | Clc1ccc(Cl)c(Cl)c1 | inactive | 
30 | C[C@]12C=CC3=C4CCC(=O)C=C4CC[C@H]3[C@@H]1CC[C@@H]2O | inactive | 
31 | CCCSC(=O)N(CCC)CCC | inactive | 
32 | O=Cc1ccco1 | inactive | 
33 | Nc1ccc(Cl)cc1N | inactive | 
34 | Nc1ccc(Oc2ccc(N)cc2)cc1 | inactive | 
35 | c1ccc(N=Nc2ccccc2)cc1 | inactive | 
36 | Brc1ccc(Oc2ccccc2)cc1 | inactive | 
37 | CC(C)N(Cc1ccccc1)C(=O)C(C)(C)C | inactive | 
38 | O=C(Oc1ccc(Br)cc1)N1CCN2CCC1CC2 | inactive | 
39 | CN(C)c1ccc(C(=O)c2ccc(N(C)C)cc2)cc1 |  | 17.2 µM (active)
40 | CC(C)(OOC(C)(C)c1ccccc1)c1ccccc1 | inactive | 
